Molecules are shown by their SMILES. Records with an inconclusive call do not appear. Entries that show only a call come without a potency. Activity calls are given as the source filed them. The call rests on the fitted dose curve; in most records, active means well fitted inhibition curve with a large enough effect; inconclusive means small, poorly fitted or top-dose-only effect; inactive means flat fitted curve, though single readings scatter.

Calcium and integrin-binding protein 1 (Homo sapiens), sequence (Q99828 whole entry, looked up): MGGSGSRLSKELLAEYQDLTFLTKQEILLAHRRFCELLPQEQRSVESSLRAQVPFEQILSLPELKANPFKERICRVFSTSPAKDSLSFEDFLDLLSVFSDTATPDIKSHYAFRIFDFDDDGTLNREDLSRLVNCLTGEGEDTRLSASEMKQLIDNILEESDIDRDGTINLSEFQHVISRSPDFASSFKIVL

The assay concerns the target Calcium and integrin-binding protein 1 (Homo sapiens) (UniProt Q99828). In words: Primary qHTS for Identification of Calcium Integrin Binding Protein 1 (CIB1) Competitor (AID 1508620).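 Further: GST tagged CIB1 binding a fluorescein labelled alphaIIb integrin peptide tracer; top concentration of the series differs between compounds.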 To be noted: CIB1-GST / FITC-alphaIIb peptide fluorescence polarization; series mostly up to 57.7 µM. An excerpt: Assay Provider: Ulhas P. Naik, PhD Sidney Kimmel Medical College Thomas Jefferson University, Philadelphia, PA Primary function of platelets is to maintain hemostasis. At the site of vascular injury, platelets adhere to adhesive proteins such as collagen and von Willebrand factor. Adherent platelets are activated and generate soluble platelet agonists such as thrombin, ADP and thromboxane A2. Following exposure of circulating platelets to these agonists, results in platelet shape change, granule secretion and activation of platelet integrin alphaIIb-beta3. Ligand binding to activated integrin alphaIIb-beta3 triggers outside-in signaling, leading to platelet aggregation, stabilization of platelet plug, and clot retraction. Upon atherosclerotic plaque rupture also causes platelet plug formation, which underlies a number of cardiovascular diseases such as myocardial infraction and stroke. A number of anti-platelet drugs such as aspirin, clopidogrel, prasugrel, vorapaxar, and eptifibatide are currently available to prevent the thrombotic complications. However, these anti-platelet agents have several limitations including inherent variability in individual responses, developing resistance, and serious bleeding side effects. For these reasons they are not suitable for long-term protection. Based on the experiences with current anti-platelet drugs, it appears that the most useful therapeutic approach is to intersect the secondary responses such as integrin outside-in signaling or recruitment of platelets by TxA2 and secreted ADP. Compounds, which can largely preserve the primary hemostatic function of platelets but inhibit secondary response will be most desired therapeutic agents for treatment of cardiovascular disease. CIB1 is a calcium integrin binding protein, which specifically interact with the alphaIIb subunit of integrin alphaIIb-beta3. Binding of CIB1 to alphaIIb regulates the outside-in signaling in platelets, which is needed for thrombus stabilization and thrombus growth. […] Therefore, we propose that discovery of a small molecule that can prevent the association of CIB1 and alphaIIb-beta3 will be a potential anti-platelet agent that can block the thrombus formation without undue effect on hemostasis. Reference: [1] Naik MU, Nigam A, Manrai P, et al. CIB1 deficiency results in impaired thrombosis: the potential role of CIB1 in outside-in signaling through integrin alpha IIb beta 3. J Thromb Haemost.
PROTOCOL TABLES SEQUENCE No. (1, 2, 3, etc.); […] (e.g., Cells, Incubation, Reagent, etc.); VALUE and DESCRIPTION. 1; Reagent; 3 uL; Protein or buffer (4/3x) 2; Compound; 46 nL; Control inhibitor / compound library 3; Time; 15 min; Room temperature incubation 4; Reagent; 1 uL; Fluorescent labeled peptide (4x) 5; Time; 1000 rpm; Centrifuge 6; Time; 15 min; Room temperature incubation 7; Detection; Ex 480/ Em 540; ViewLux Fluorescence Read NOTES (numbers refer to sequence above) 1; Protein Mixture: C1B1-GST (final concentrations of 1 uM). […] 3; Room temperature incubation. 4; Fluorescent Labeled Peptide: FITC-aIIb (final concentration of 100 nM). Sequence of alphaIIb peptide: Acetyl-[…]-FITC (purity is 95.83%). 5; Centrifuge 1000 rpm (164 g) for 15 seconds. 6; Room temperature incubation. 7; ViewLux Fluorescent Polization Read: excitation = 480(20) / emission = 540(25) S and P; FITC Dichroic mirror.
For the molecule `N[C@@]1(C(=O)O)CS(=O)(=O)[C@H]2[C@H](C(=O)O)[C@H]21`, the Potency entry is “inactive”.

Turning to `NC(=O)c1cccc(-c2cc(Nc3ccc(OC(F)(F)F)cc3)ncn2)c1`, the Potency entry is “inactive”.

For the molecule `COc1cc2ncnc(Nc3ccc(F)c(Cl)c3)c2cc1OCCCN1CCOCC1`, the Potency result is “inactive”.

`C[C@]12CC[C@@H]3c4ccc(O)cc4CC[C@H]3[C@H]1C[C@@H](O)[C@H]2O`: the Potency entry is “inactive”.

As for `N#CC1(c2ccc(NC(=O)c3cccnc3NCc3ccncc3)cc2)CCCC1`, the Potency entry was “inactive”.

Consider `CC=CC(=O)N(CC)c1ccccc1C`, for which the Potency entry was “inactive”.

As for `CC[C@H]1OC(=O)[C@H](C)C(=O)[C@H](C)[C@@H](O[C@H]2O[C@H](C)C[C@H](N(C)C)[C@@H]2O)[C@](C)(OC)C[C@@H](C)C(=O)[C@H](C)[C@H]2N(CCCCn3cnc(-c4cccnc4)c3)C(=O)O[C@]12C`, the Potency entry was “inactive”.

As for `CC1(C)CCC2=C(O1)c1ccccc1C(=O)C2=O`, the Potency entry was “inactive”.

Take `Cc1cnc(C(=O)O)c[n+]1[O-]`: the Potency entry is “inactive”.

With `CCC(=O)NC[C@H](Cc1ccc(OCCc2nc(-c3ccccc3)oc2C)cc1)NC(C)=CC(=O)c1ccc(C(F)(F)F)cc1`, the Potency result was “inactive”.

Take `CNC1CCC(N(Cc2cccc(-c3ccncc3)c2)C(=O)c2sc3c(F)ccc(F)c3c2Cl)CC1` (stereo not given): the Potency result is “inactive”.

In the case of `Oc1ccc(C2CCN(c3ccnc4ccccc34)CC2)cc1O`, the Potency entry was “inactive”.

Regarding `O=C1c2ccccc2-[n+]2ccc3c([nH]c4ccccc43)c21`, the Potency entry was “inactive”.

Regarding `COc1ccc2c(Oc3ccc(NC(=O)c4c(C)n(CC(C)(C)O)n(-c5ccccc5)c4=O)nc3)ccnc2c1`, the Potency result is “inactive”.

As to `C[C@]12CC[C@@H]3c4ccc(O)cc4C[C@@H](CCCCCCCCCS(=O)CCCC(F)(F)C(F)(F)F)[C@H]3[C@H]1CC[C@H]2O` (stereo not given in full), the Potency entry is “inactive”.

Consider `CC[C@]1(O)C[C@@H]2CN(CCc3c([nH]c4ccccc34)[C@@](C(=O)OC)(c3cc4c(cc3OC)N(C=O)[C@@H]3C45CCN4CC=C[C@](CC)([C@H]45)[C@@H](OC(C)=O)[C@]3(O)C(=O)OC)C2)C1` (stereo not given in full), for which the Potency result was “inactive”.

As for `COc1cc(NC(=O)c2ccc(-c3ccc(Cl)cc3)o2)cc(OC)c1`, the Potency entry was “inactive”.

Consider `Cc1cccc(Nc2nc(-c3ccncc3)cs2)c1`, for which the Potency entry is “inactive”.

As to `CNC(=O)c1ccc2cc(C3(O)CCn4cncc43)ccc2c1` (stereo not given), the Potency entry is “inactive”.

`CC(C)(C)COc1ccc(-n2cc(C(=O)O)cn2)cc1C#N`: the Potency result was “inactive”.

As to `O=C(O)[C@H]1O[C@H](Oc2cc3oc(-c4ccccc4)cc(=O)c3c(O)c2O)[C@H](O)[C@@H](O)[C@H]1O`, the Potency entry was “inactive”.

Regarding `OC[C@@H](O)[C@H](O)[C@H](O)[C@@H](O)CO`, the Potency result was “inactive”.

In the case of `NC(=O)NN=Cc1ccc([N+](=O)[O-])o1`, the Potency result is “inactive”.

As to `CN1[C@@H]2CCC[C@@H]1CC(NC(=O)c1nn(C)c3ccccc13)C2` (stereo not given in full), the Potency entry was “inactive”.

In the case of `O=C1NC(=O)C(=Cc2ccc(-c3ccc(F)cc3)o2)S1`, the Potency result was “inactive”.

With `COc1ccc(C2Sc3ccccc3N(CCN(C)C)C(=O)C2OC(C)=O)cc1` (stereo not given), the Potency result is “inactive”.

Take `Cc1nc(N)sc1-c1ccnc(Nc2ccc(N3CCOCC3)cc2)n1`: the Potency entry was “inactive”.

Take `CC(=O)Oc1cc2c(s1)CCN(C(C(=O)C1CC1)c1ccccc1F)C2` (stereo not given): the Potency entry is “inactive”.

As to `NCCS`, the Potency result is “inactive”.

On to `O=C(Nc1ccccc1-c1cn2c(CN3CCNCC3)csc2n1)c1cnc2ccccc2n1`, for which the Potency entry was “inactive”.

As for `COc1cc(N2CCC(N3CCN(C)CC3)CC2)ccc1Nc1ncnc(Nc2ccccc2S(=O)(=O)C(C)C)n1`, the Potency result was “inactive”.

With `CC(=O)O[C@]1(C(C)=O)CC[C@H]2[C@@H]3C=C(Cl)C4=CC(=O)[C@@H]5C[C@@H]5[C@]4(C)[C@H]3CC[C@@]21C`, the Potency result was “inactive”.

For the molecule `CN(C[C@@H]1COCCO1)S(=O)(=O)Nc1ccc2ccc3ncc(-c4cnn(C)c4)cc3c(=O)c2c1`, the Potency entry was “inactive”.

As for `Cc1ccn(-c2ccc(-c3ncco3)cc2)c(=O)c1-c1ccc2nc(N)ncc2c1`, the Potency entry is “inactive”.

Consider `COC[C@@H](c1ccc(C(F)(F)F)cc1)N1CCN(C2(C)CCN(C(=O)c3c(C)ncnc3C)CC2)C[C@H]1C`, for which the Potency result was “inactive”.

Take `CCCCCN(C)CCC(O)(P(=O)(O)O)P(=O)(O)O`: the Potency result was “inactive”.

Regarding `Cc1ccc([C@@H]2O[C@H](CO)[C@@H](O)[C@H](O)[C@@H]2O)cc1Cc1ccc(-c2ccc(F)cc2)s1`, the Potency result was “inactive”.

Regarding `O=C(NC1CCOCC1)c1ccc(-c2cc(-c3cn[nH]c3-c3ccccn3)ccn2)cc1`, the Potency entry is “inactive”.

For the molecule `CC(=O)N[C@@H](CS)C(=O)O`, the Potency entry was “inactive”.

On to `CC(C)n1cnc2c(NCCCCCCNC(=O)OC(C)(C)C)nc(NCCO)nc21`, for which the Potency result is “inactive”.
